# In PubChem BioAssay AID382 (SGCOxCompounds, 2006):
# Calls of active or inactive are those of the source. How the calls were made is not given here.
# Target: Dual specificity protein kinase CLK1 (Homo sapiens) (UniProt P49759)
# Assay: CLK1 binders by thermal stabilization, biophysical, recombinant human kinase, DSF (AID 382)
# Conditions: buffer 10 mM HEPES, stronger effect = higher value
# [1] = at 10 µM, protein 2 µM, NaCl 150 mM
# [2] = at 10 µM, protein 2 µM, pH 7.5, NaCl 150 mM, with 50 µM L-Arg/L-Glu (1:1)
# [3] = at 10 µM, protein 1.7 µM, pH 7.5, NaCl 150 mM, with 50 µM L-Arg/L-Glu (1:1)
# [4] = at 10 µM, protein 2 µM, pH 7.5, NaCl 150 mM
# [5] = at 10 µM, protein 2 µM, pH 7.5, NaCl 150 mM, with 50 mM Arg/Glu
# [6] = at 10 µM, protein 2 µM, NaCl 150 mM, with 50 mM Arg/Glu
# [7] = measured here: replicate experiment 2, at 10 µM, run 2, protein 2 µM
# [8] = measured here: replicate experiment 2, at 10 µM, run 2, protein 2 µM, NaCl 150 mM, with 50 mM Arg/Glu
# Sequence of Dual specificity protein kinase CLK1 (Homo sapiens) (P49759 whole entry, looked up): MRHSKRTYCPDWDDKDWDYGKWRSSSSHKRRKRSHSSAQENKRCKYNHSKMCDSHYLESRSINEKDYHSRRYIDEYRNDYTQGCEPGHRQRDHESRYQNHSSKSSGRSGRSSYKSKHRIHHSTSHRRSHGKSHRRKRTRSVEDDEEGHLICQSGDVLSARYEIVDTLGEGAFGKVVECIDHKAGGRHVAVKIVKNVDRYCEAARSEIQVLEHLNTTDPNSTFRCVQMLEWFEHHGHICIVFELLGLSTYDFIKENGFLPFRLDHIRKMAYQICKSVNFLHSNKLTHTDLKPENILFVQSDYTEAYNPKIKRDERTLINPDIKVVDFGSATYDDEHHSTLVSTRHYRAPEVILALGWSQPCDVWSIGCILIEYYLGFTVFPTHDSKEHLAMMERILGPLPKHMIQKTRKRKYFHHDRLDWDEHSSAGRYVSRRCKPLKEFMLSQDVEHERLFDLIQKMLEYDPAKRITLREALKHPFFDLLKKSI
smiles,measurement,setting,value
CC(C)C(CO)Nc1nc(Nc2cccc(Cl)c2)c2ncn(C(C)C)c2n1 (stereo unspecified),Tm shift,[1],6.23 Celsius (active)
O=C1NC(=O)C(c2cn(CCCn3ccnc3)c3ccccc23)=C1Nc1ccccc1,Tm shift,[2],5.8 Celsius (active)
Clc1ccc(-c2cnc3ccc(NC4CCOCC4)nn23)cc1,Tm shift,[2],5.7 Celsius (active)
CC(C)[C@@H](CO)Nc1ccc2ncc(-c3cccc(C(F)(F)F)c3)n2n1,Tm shift,[2],5.1 Celsius (active)
Nc1nc(Nc2cccc(Cl)c2)sc1C(=O)c1ccc(F)cc1,Tm shift,[3],4 Celsius (active)
Clc1cccc(Nc2ccn3ncc(-c4ccsc4)c3n2)c1,Tm shift,[4],3.45 Celsius (active)
CN(C)S(O)(O)c1ccc2c(c1)/C(=C/c1cc3c([nH]1)CCCC3)C(=O)N2,Tm shift,[5],4.8 Celsius (active)
Fc1ccc(-c2cnc3ccc(NC4CCOCC4)nn23)cc1,Tm shift,[2],5.3 Celsius (active)
COc1ccc(Nc2nc(N)c(C(=O)c3ccc(Cl)cc3)s2)cc1,Tm shift,[3],4.4 Celsius (active)
COCCNc1ccc2ncc(-c3cccc(Cl)c3)n2n1,Tm shift,[2],3.6 Celsius (active)
c1cncc(-c2cnc3ccc(NC4CCOCC4)nn23)c1,Tm shift,[2],3.3 Celsius (active)
Nc1ncc(-c2ccncc2)nc1NC1CCCCC1,Tm shift,[4],3.7 Celsius (active)
O=C1C(=O)C(c2cccc(O)c2)Oc2ccccc21 (stereo unspecified),Tm shift,[1],3.88 Celsius (active)
O=c1cc(-c2ccccc2)oc2cc(O)cc(O)c12,Tm shift,[1],5.03 Celsius (active)
O=c1c(O)c(-c2cc(O)c(O)c(O)c2)oc2cc(O)cc(O)c12,Tm shift,[1],6.89 Celsius (active)
O=Nc1c(-c2c(O)[nH]c3ccc(S(O)(O)O)cc23)[nH]c2ccccc12,Tm shift,[1],3.64 Celsius (active)
Nc1ccc(-c2cnc3ccc(NC4CCOCC4)nn23)cc1,Tm shift,[2],4.8 Celsius (active)
CNC(=O)c1cc(Oc2ccc(NC(=O)Nc3ccc(C)c(C(F)(F)F)c3)cc2)ccn1,Tm shift,[2],4.9 Celsius (active)
OCC(O)CCO/N=C1/C(c2c(O)[nH]c3ccccc23)=Nc2ccccc21 (stereo unspecified),Tm shift,[2],7.7 Celsius (active)
Oc1cccc(-c2cnc3ccc(NCC4CC4)nn23)c1,Tm shift,[2],3.9 Celsius (active)
N#CCCc1ccc2c(c1)-c1[nH]c3ccc(-n4oo4)cc3c1CC(=O)N2,Tm shift,[2],3.1 Celsius (active)
O=C1C(=O)C(c2cc(O)c(O)c(O)c2)Oc2cc(O)cc(O)c21 (stereo unspecified),Tm shift,[1],6.4 Celsius (active)
CC(O)(O)C1(O)C[C@@H]2O[C@@]1(C)n1c3ccccc3c3c4c(c5c6ccccc6n2c5c31)C(=O)NC4 (stereo partly specified),Tm shift,[5],5.1 Celsius (active)
COC(=O)c1ccc(-c2cnc3ccc(NC4CCOCC4)nn23)cc1,Tm shift,[2],4.3 Celsius (active)
COc1ccc(C(=O)c2sc(Nc3cccc(C(F)(F)F)c3)nc2N)cc1,Tm shift,[3],3.7 Celsius (active)
CC(C)[C@@H](CO)Nc1ccc2ncc(-c3cccc(F)c3)n2n1,Tm shift,[2],3.9 Celsius (active)
CC(C)[C@@H](CO)Nc1ccc2ncc(-c3ccc(C#N)cc3)n2n1,Tm shift,[6],5.84 Celsius (active)
Fc1cccc(-c2cnc3ccc(NC4CCOCC4)nn23)c1,Tm shift,[2],4.5 Celsius (active)
Nc1nc(Nc2ccc(S(N)(=O)=O)cc2)nn1C(=S)Nc1c(F)cccc1F,Tm shift,[6],11.8 Celsius (active)
COc1cc(C2Oc3cc(O)cc(O)c3C(=O)C2=O)ccc1O (stereo unspecified),Tm shift,[1],6.14 Celsius (active)
O=Nc1c(-c2c(O)[nH]c3ccc(I)cc23)[nH]c2ccccc12,Tm shift,[1],5.14 Celsius (active)
O=Nc1c(-c2c(O)[nH]c3ccccc23)[nH]c2ccccc12,Tm shift,[1],3.59 Celsius (active)
Clc1ccc(-c2cnn3ccc(NCc4cccnc4)nc23)cc1,Tm shift,[4],4.33 Celsius (active)
CCC(CO)Nc1ccc2ncc(-c3ccc(OC)nc3)n2n1 (stereo unspecified),Tm shift,[2],4.5 Celsius (active)
O=c1c(O)c(-c2ccc(O)cc2)oc2cc(O)cc(O)c12,Tm shift,[1],5.97 Celsius (active)
CCOC(=O)c1c(C)[nH]c(/C=C2\C(=O)Nc3ccccc32)c1C,Tm shift,"at 10 µM, protein 2 µM",8.66 Celsius (active)
c1csc(-c2cnc3ccc(NCC4CC4)nn23)c1,Tm shift,[4],3.52 Celsius (active)
c1ccc(-c2cnc3ccc(NCc4cccs4)nn23)cc1,Tm shift,[4],3.23 Celsius (active)
Nc1ncnc2c1c(I)cn2[C@@H]1O[C@H](CO)C(O)C1O (stereo partly specified),Tm shift,"at 10 µM, protein 2 µM",4.43 Celsius (active)
same,Tm shift,[7],10.5 Celsius
NC1=N/C(=C2/CCNC(=O)c3[nH]c(Br)cc32)C(=O)N1,Tm shift,"at 10 µM, protein 2 µM",4.9 Celsius (active)
same,Tm shift,[7],10.5 Celsius
Clc1cccc(-c2cnc3ccc(NCCc4ccccn4)nn23)c1,Tm shift,[4],4.83 Celsius (active)
CC(C)c1ccc(Nc2ccn3ncc(-c4ccsc4)c3n2)cc1,Tm shift,[4],4.63 Celsius (active)
CC(=O)c1cccc(-c2cnc3ccc(NCC4CC4)nn23)c1,Tm shift,[8],6.01 Celsius
Clc1cccc(-c2cnc3ccc(NC4CCOCC4)nn23)c1,Tm shift,[8],5.83 Celsius
